Only a sample is shown.
aSyn 5UTR act: Activators via SNCA 5'UTR binding, MLPCN | alpha-synuclein 5'UTR reporter, activators screen | activity score, % (tested at 7.5 µM), hits read low | 7.1% of 300,000 active | AID 1814; in the data active = activity score below about -60%
Numbers stand for hits; - = inactive.

SMILES	aSyn 5UTR act
CCC(=O)C1CCCN(C(=O)CCc2nnc(C3(c4ccc(Cl)cc4)CCC3)o2)C1 (stereo unspecified)	-62.1
COc1ccc(C(=O)Nc2nc3ccccc3c(=O)[nH]2)cc1	-127
O=C1C(Cl)=C(NCC2CCCO2)C(=O)N1CCc1ccccc1 (stereo unspecified)	-183
CC1=Nc2cc(C(=O)NCCCOC(C)C)ccc2Sc2ccc(C)cc21	-
Cc1csc(NC(=O)c2ccc(COc3ccccc3)o2)n1	-136.3
CCCOc1ccc(-c2nc(OC)c3ccccc3n2)cc1	-85
COc1ccc(NC(=O)CCSc2ccc(F)cc2)cc1	-93
C1CCC(c2nn3c(-c4n[nH]c5c4CCC5)nnc3s2)CC1	-
CN1CCN(Cc2nc(N)nc(Nc3ccc4c(c3)OCCO4)n2)CC1	-90.7
COc1ccc(OCc2cc(C(=O)N3CCCC(O)C3)no2)c2ccccc12 (stereo unspecified)	-104
Cc1ccc2nc(COc3ccc(Cl)cc3)cc(=O)n2c1	-109
COC(=O)c1c(-c2ccc(C)cc2)csc1NC(=O)c1c(-c2ccccc2)noc1C	-
CCOc1ccc2c(c1)C(C)=CC(C)(C)N2S(=O)(=O)c1ccc(C)cc1	-
CN1CCN(CC(=O)Nc2ccc(OCc3ccccc3)cc2)CC1	-90
O=C(Nc1cccc(F)c1)c1ccc(Br)o1	-66
COc1ccc(C(=O)C(CCC(CNC(C)(C)C)C(=O)c2ccc(OC)cc2)CNC(C)(C)C)cc1 (stereo unspecified)	-
Cc1cc(C)c(C#N)c(SCc2nnc(-c3ccccc3)o2)n1	-
O=C(CSc1nc(-c2ccc(F)cc2)cs1)NCCN1C(=O)CSC1=O	-62
O=C(CNC(=S)NC(=O)c1ccccc1)c1ccccc1	-83
O=C(CSc1ccc(-c2ccco2)nn1)c1ccccc1	-88
CC(=O)Nc1ccc(NC(=O)/C(Cl)=C/c2ccccc2)cc1	-117
O=C(N/N=C/c1cn(-c2ccccc2)nc1-c1cc2ccccc2o1)c1ccccc1Br	-114.8
CN(N=Nc1ccc([N+](=O)[O-])cc1)c1ccccc1	-112
O=C(Nc1cccc(Cl)c1)OCc1cncs1	-79.7
O=C(O)CCCN1C(=O)/C(=C/c2ccc(-c3nc4ccccc4s3)o2)SC1=S	-75.6
SMILES	aSyn 5UTR act
CCc1ccc(OCC(=O)O/N=C(\N)c2ccncc2)c(Br)c1	-136.5
CSc1nc(-c2ccc(Cl)cc2)nn1C(=O)c1ccccc1	-134
O=C(N/N=C/c1cc2c(cc1Br)OCO2)c1ccccn1	-186
Cc1nc(Nc2ccccc2)sc1C(=O)c1ccccc1	-67.8
Cc1ccc(S(=O)(=O)Nc2cccc(C(=O)NCc3cccnc3)c2)cc1F	-73
CC(C)(C)NC(=O)NCCc1ccccc1	-95.5
CC1=NN(c2ccc(C)cc2)C(=O)/C1=C\c1ccc(Br)s1	-65.5
Cc1[nH]n(C(N)=S)c(=O)c1N=Nc1cccc(Cl)c1	-126
CC(C)(C)c1ccc(Cn2cnc(-c3ccc([N+](=O)[O-])cc3)c2)cc1	-119
Cc1ccc(NC(=O)CCc2ccc(C)o2)c(Br)c1	-72.1
CCOC(=O)c1c(C)[nH]c(C(=O)N/N=C\c2ccccc2Cl)c1C	-64
COCCNc1nc2sc3c(c2c(=O)n1Cc1ccco1)CCCCC3	-72
CC(C)OC(=O)c1cc2ccccc2[nH]1	-84.5
CCOC(=O)c1cnc2c(ccc3ccccc32)c1N	-125.5
COc1ccc(NC(=O)c2ccccc2C)cc1	-131.9
CC(C)c1ccc2c(c1)C(c1ccc(N3CCOCC3)cc1)=NNC(c1cccs1)=N2	-103.5
C/C(=N\Nc1nc(C)cc(-c2ccccc2)n1)c1ccccc1	-101.9
CCCOc1ccc(C(=O)NNC(=S)NC(C)=O)cc1	-
COc1cccc(C(=O)NCCS(=O)(=O)NCCc2ccccc2)c1	-74.6
O=C(COc1ccc(Cl)cc1)Nc1cccc(-c2ccc(N3CCOCC3)nn2)c1	-71
Cn1c(=NC(=O)c2cccc([N+](=O)[O-])c2)sc2ccccc21	-139
Cc1[nH]c2ccccc2c(=O)c1CN(C)Cc1ccccc1	-89.1
Cc1ccc(N2CCN(c3ccc(NCc4nc5ccccc5n4C)cc3)CC2)cc1	-89
CSc1nc(N)nc(SCC(=O)c2ccccc2)c1C#N	-76.0
C=CCc1c(C)nc(-c2ccccc2)nc1N/N=C(\C)c1ccc(N)cc1	-69
SMILES	aSyn 5UTR act
Cn1cc(CNC(=O)c2ccc3nc(Cc4ccccc4F)oc3c2)cn1	-84
Cc1ccc(/C=C/c2nc3ccccc3s2)s1	-
O=C(NC(=S)Nc1ccc(Br)cc1)C1CCC1	-95.5
O=C(CSc1ccc(-c2ccccc2)nn1)N1CCCCC1	-155
COc1ccc(CCNc2ncccc2C#N)cc1OC	-114
CCc1ccc(OCC(=O)O/N=C(\N)c2ccncc2)cc1	-98.9
O=C(CCc1nnc(C2(c3ccc(Cl)cc3)CCC2)o1)N1CCCC1	-71.9
Cc1ccc(C(=O)Nc2ccc(NC(=O)c3ccco3)c(C)c2)cc1	-67

Source: PubChem BioAssay (Broad Institute)
